Source: PubChem BioAssay (NCATS)
Results filed as inconclusive are left out. A call without a number means that no potency is given here. Activity calls are given as the source filed them. The call rests on the fitted dose curve; in most records, active means well fitted curve in the direction sought with a large enough effect; inconclusive means small, poorly fitted or top-dose-only effect, or another doubt; inactive means no such curve, though single readings can be large; an effect the other way counts as inactive or inconclusive.

How the values were obtained:
[1] = target: Ubiquitin carboxyl-terminal hydrolase 1 (Homo sapiens) (UniProt O94782); assay: Inhibitors of USP1/UAF1: Pilot qHTS (AID 504865); conditions: purified USP1/UAF1, Ub-rhodamine cleavage fluorescence; series mostly up to 114 µM;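 further: rhodamine fluorescence freed from ubiquitin-rhodamine substrate followed over time; top concentration of the series differs between compounds; nearly all actives have a fitted effect of over 35% in size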
Summary of the method: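 In 50mM HEPES pH 7.8 containing 0.5mM EDTA, 1mM TCEP, 0.1 mg/ml BSA and 0.01% Tween-20, 1nM USP1/UAF1 is exposed to compound for 15 min, then Ub-Rho (150nM final) is added and fluorescence is read over time.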

[2] = S16 Schwann cell viability assay (CellTiter-Glo assay) (AID 624031); conditions: S16 rat Schwann cells viability, 24 h; series mostly up to 57.5 µM;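 further: native untransfected S16 rat Schwann cells; cellular ATP luminescence as a viability measure; nearly all actives have a fitted effect of over 70% in size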
Summary of the method: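 Rat S16 Schwann cells without reporter constructs received compound or DMSO for 24 h at 37 °C under 5% CO2. Cellular ATP was then quantified by CellTiter-Glo luminescence, with vehicle wells defined as 0% activity and cell-free wells as reference.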

CP191 = assay: qHTS profiling for inhibitors of Plasmodium falciparum proliferation (AID 504749); further: nearly all actives have a fitted effect of over 60% in size; further: potency means the concentration at half of the fitted maximal effect; conditions: P. falciparum in erythrocytes, SYBR Green DNA, 72 h; series mostly up to 28.7 µM
Summary of the method: (§1)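 In a 72 h erythrocytic culture (37 C, humidified, 5% CO2) at 2.5% hematocrit and 0.3% starting parasitemia, compounds were tested; SYBR Green I in detergent lysis buffer stained parasite DNA overnight.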

P93_24 = assay: as above; conditions: P. falciparum in erythrocytes, SYBR Green DNA, 72 h; series mostly up to 28.7 µM
Summary of the method: as §1

TAB165 = assay: as above; conditions: P. falciparum in erythrocytes, SYBR Green DNA, 72 h; series mostly up to 28.7 µM
Summary of the method: as §1

ATS95 = assay: as above; conditions: P. falciparum in erythrocytes, SYBR Green DNA, 72 h; series mostly up to 28.7 µM
Summary of the method: as §1

CP260 = assay: as above; conditions: P. falciparum in erythrocytes, SYBR Green DNA, 72 h; series mostly up to 28.7 µM
Summary of the method: as §1

GB4 = assay: as above; conditions: P. falciparum in erythrocytes, SYBR Green DNA, 72 h; series mostly up to 28.7 µM
Summary of the method: as §1

P94_40 = assay: as above; conditions: P. falciparum in erythrocytes, SYBR Green DNA, 72 h; series mostly up to 28.7 µM
Summary of the method: as §1

C2A = assay: as above; conditions: P. falciparum in erythrocytes, SYBR Green DNA, 72 h; series mostly up to 28.7 µM
Summary of the method: as §1

CP247 = assay: as above; conditions: P. falciparum in erythrocytes, SYBR Green DNA, 72 h; series mostly up to 28.7 µM
Summary of the method: as §1

[3] = Confirmation and Secondary Assay for Modulators of Hemoglobin Beta Chain Splicing at IVS2 654 locus (AID 910); conditions: HeLa EGFP-654 splicing reporter, GFP fluorescence, 48 h; series mostly up to 46.1 µM;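 further: HeLa cells stably carrying EGFP split by mutant beta-globin IVS2-654 intron; per-well total GFP intensity by laser scanning cytometry after 2-day treatment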
Summary of the method: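 Readout: per-well total peak green fluorescence (488 nm ex, 500–520 nm em) from objects 5–250 µm, reflecting correct splicing of an EGFP-654 reporter. Compounds were applied for 2 days at 37 °C to overnight-plated HeLa EGFP-654 cells; controls were DMSO and 500 nM IVS2-654 PNA.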

[4] = Confirmation and Secondary Assay for Modulators of Hemoglobin Beta Chain Splicing at IVS2 705 locus (AID 930); conditions: HeLa EGFP-705 splicing reporter, GFP fluorescence, 48 h; series mostly up to 46.1 µM;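 further: HeLa cells stably expressing the EGFP-705 splicing reporter; GFP fluorescence per well restored by corrected splicing of the IVS2-705 intron in EGFP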
Summary of the method: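 Per-well GFP, captured at 1 x 8 µm resolution with 488 nm excitation, served as the read-out for HeLa EGFP-705 cells incubated 2 days with test compound versus DMSO.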

Chain of Ubiquitin carboxyl-terminal hydrolase 1 (Homo sapiens) (O94782 whole entry, looked up): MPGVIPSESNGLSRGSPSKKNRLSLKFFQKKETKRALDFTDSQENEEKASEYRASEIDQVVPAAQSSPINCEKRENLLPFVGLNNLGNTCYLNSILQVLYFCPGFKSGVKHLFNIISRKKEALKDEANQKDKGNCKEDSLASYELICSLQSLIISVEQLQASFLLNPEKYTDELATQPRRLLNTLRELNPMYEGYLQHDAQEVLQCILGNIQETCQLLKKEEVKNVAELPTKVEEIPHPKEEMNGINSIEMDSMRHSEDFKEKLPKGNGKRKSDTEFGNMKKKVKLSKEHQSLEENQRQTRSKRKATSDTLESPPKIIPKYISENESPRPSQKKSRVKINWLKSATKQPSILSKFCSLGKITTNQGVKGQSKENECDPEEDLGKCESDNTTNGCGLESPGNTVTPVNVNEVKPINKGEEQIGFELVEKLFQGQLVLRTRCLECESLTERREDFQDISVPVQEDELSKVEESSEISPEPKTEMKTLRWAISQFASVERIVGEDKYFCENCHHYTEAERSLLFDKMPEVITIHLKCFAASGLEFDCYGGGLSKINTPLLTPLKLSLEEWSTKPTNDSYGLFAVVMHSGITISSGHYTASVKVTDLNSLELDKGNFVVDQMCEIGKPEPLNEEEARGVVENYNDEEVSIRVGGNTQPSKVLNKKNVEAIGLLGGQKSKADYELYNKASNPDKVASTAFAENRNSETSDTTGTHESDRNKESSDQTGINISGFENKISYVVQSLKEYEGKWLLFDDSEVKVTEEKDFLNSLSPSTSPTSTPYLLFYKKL

SMILES: COc1ccc(CC(C)NCC(O)c2ccc(O)c(NC=O)c2)cc1 (stereo unspecified)
- Potency [1]: inactive

SMILES: CC1=C[C@@H](O)CC(C)(C)[C@@H]1/C=C/C(C)=C/C=C/C(C)=C/C=C/C=C(C)/C=C/C=C(C)/C=C/C1=C(C)C[C@H](O)CC1(C)C
- Potency [2]: inactive
- Potency (CP191): inactive

SMILES: COC(=O)C1[C@@H](OC)C(OC(=O)COc2ccc(OC)cc2)C[C@@H]2CN3CCc4c([nH]c5cc(OC)ccc45)[C@H]3C[C@H]12 (stereo partly specified)
- Potency [1]: inactive
- Potency [2]: inactive
- Potency (P93_24): 10 µM (active)
- Potency (TAB165): 12.6 µM (active)

SMILES: CCC(=O)OC1C(N(C)C)CC(C)O[C@H]1O[C@H]1[C@H](C)[C@@H](O[C@H]2CC(OC)[C@@H](O)C(C)O2)[C@H](C)C(=O)O[C@@H](CC)[C@](C)(O)[C@@H](O)[C@H](C)C(=O)[C@@H](C)C[C@]1(C)O (stereo partly specified)
- Potency [1]: inactive
- Potency [2]: inactive
- Potency (ATS95): inactive
- Potency (CP260): inactive

SMILES: CC1=C(/C=C/C(C)=C\C=C\C(C)=C\C=C\C=C(C)\C=C\C=C(C)\C=C\C2=C(C)C[C@@H](O)CC2(C)C)C(C)(C)C[C@H](O)C1
- Potency [2]: inactive
- Potency (CP191): inactive
- Potency (CP260): 10 µM (active)
- Potency (GB4): 13.5 µM (active)
- Potency (P93_24): 12.6 µM (active)
- Potency (TAB165): 11.2 µM (active)

SMILES: O=C1Oc2ccccc2C(=O)C1C(CC(O)c1ccc(-c2ccc(Br)cc2)cc1)c1ccccc1 (stereo unspecified)
- Potency (ATS95): inactive
- Potency (CP191): inactive
- Potency (CP260): inactive
- Potency (GB4): inactive
- Potency (P94_40): inactive
- Potency (TAB165): inactive

SMILES: Nc1nc(Cl)nc2c1ncn2[C@@H]1O[C@H](CO)[C@H](O)C1F (stereo partly specified)
- Potency [1]: inactive
- Potency (ATS95): inactive
- Potency (C2A): inactive
- Potency (CP191): inactive
- Potency (CP247): inactive
- Potency (CP260): inactive
- Potency (GB4): inactive
- Potency (P93_24): inactive
- Potency (P94_40): inactive
- Potency (TAB165): inactive

SMILES: C[C@]12CCC(=O)C=C1[C@@H]1C[C@H]1[C@H]1[C@@H]3[C@@H]4C[C@H]4[C@@]4(CCC(=O)O4)[C@@]3(C)CC[C@@H]12
- Potency (ATS95): inactive
- Potency (C2A): inactive
- Potency (CP191): inactive
- Potency (CP247): inactive
- Potency (CP260): inactive
- Potency (GB4): inactive
- Potency (P93_24): inactive
- Potency (P94_40): inactive
- Potency (TAB165): inactive

SMILES: CC1=C(C/C=C(\C)CCCC(C)CCCC(C)CCCC(C)C)C(=O)c2ccccc2C1=O (stereo unspecified)
- Potency [2]: inactive
- Potency (C2A): inactive
- Potency (CP247): inactive
- Potency (P94_40): 4.47 µM (active)

SMILES: O=C(NC(CO)C(O)c1ccc([N+](=O)[O-])cc1)C(Cl)Cl (stereo unspecified)
- Potency [3]: inactive
- Potency [4]: inactive
- Potency [1]: inactive
- Potency (ATS95): inactive

SMILES: CC(C)CCCC(C)C1CC(=O)C2=C3CCC4CC(O)CCC4(C)C3CCC21C (stereo unspecified)
- Potency [2]: inactive
- Potency (ATS95): inactive
- Potency (C2A): inactive
- Potency (CP191): inactive
- Potency (CP247): inactive
- Potency (GB4): inactive
- Potency (P93_24): inactive
- Potency (P94_40): inactive
- Potency (TAB165): inactive

SMILES: C=C1CC2C3C=C(C)C4=CC(=O)CCC4(C)C3CCC2(C)[C@@]1(OC(C)=O)C(C)=O (stereo partly specified)
- Potency (C2A): inactive
- Potency (CP247): inactive

SMILES: C[C@@H]1CC2[C@@H]3C[C@H](F)C4=CC(=O)C(Cl)=C[C@]4(C)[C@@]3(F)[C@H](O)C[C@]2(C)[C@@]1(O)C(=O)CO (stereo partly specified)
- Potency [2]: inactive

SMILES: CC[C@H]1OC(=O)[C@H](C)C(=O)[C@H](C)[C@@H](OC2O[C@H](C)C[C@H](N(C)C)[C@@H]2O)[C@@](C)(OC)C[C@@H](C)C(=O)[C@@H](C)C2N(CCCCn3cnc(-c4cccnc4)c3)C(=O)O[C@@]21C (stereo partly specified)
- Potency [2]: inactive
- Potency (C2A): inactive
- Potency (CP247): inactive

SMILES: CCC1OC(=O)C[C@@H](O)[C@H](C)[C@@H](OC2OC(C)CC(N(C)C)C2O)[C@@H](CC=O)C[C@@H](C)C(=O)/C=C/[C@]2(C)OC2C1C (stereo partly specified)
- Potency [2]: inactive
- Potency (P93_24): 1.12 µM (active)

SMILES: Oc1cc2cc(CCN3CCN(c4nsc5ccccc45)CC3)c(Cl)cc2[nH]1
- Potency (ATS95): inactive
- Potency (C2A): inactive
- Potency (CP247): 10 µM (active)
- Potency (P94_40): inactive

SMILES: CCC(C)C(N)C(=O)O (stereo unspecified)
- Potency [2]: inactive
- Potency (ATS95): inactive
- Potency (C2A): inactive
- Potency (CP191): inactive
- Potency (CP247): inactive
- Potency (CP260): inactive
- Potency (P93_24): inactive
- Potency (P94_40): inactive
- Potency (TAB165): inactive

SMILES: CCCCC(=O)OC1CCC2C3CCc4cc(O)ccc4C3CC[C@]12C (stereo partly specified)
- Potency [3]: inactive
- Potency [4]: inactive
- Potency (C2A): inactive
- Potency (CP260): inactive
- Potency (GB4): inactive

SMILES: OCC(O)C(O)C(O)C(O)CO (stereo unspecified)
- Potency (ATS95): inactive
- Potency (C2A): inactive
- Potency (CP191): inactive
- Potency (CP247): inactive
- Potency (CP260): inactive
- Potency (GB4): inactive
- Potency (P93_24): inactive
- Potency (P94_40): inactive
- Potency (TAB165): inactive

SMILES: CN(C)CC[C@@](O)(c1ccccc1)c1ccccc1Cl
- Potency [1]: inactive
- Potency (ATS95): 11.2 µM (active)
- Potency (CP260): 10 µM (active)
- Potency (GB4): 7.57 µM (active)
- Potency (P93_24): 5.62 µM (active)
- Potency (P94_40): 6.31 µM (active)
- Potency (TAB165): 6.31 µM (active)

SMILES: Cc1cncc(C(=O)O)[n+]1[O-]
- Potency (ATS95): inactive
- Potency (CP260): inactive
- Potency (GB4): inactive
- Potency (P94_40): inactive

SMILES: C=CCN1CC(C(=O)N(CCCN(C)C)C(=O)NCC)CC2c3cccc4[nH]cc(c34)CC21 (stereo unspecified)
- Potency [1]: inactive
- Potency (GB4): 15.1 µM (active)

SMILES: C[C@H](CN1c2ccccc2Sc2cccnc21)N(C)C
- Potency [1]: inactive
- Potency (ATS95): 11.2 µM (active)
- Potency (CP247): 3.98 µM (active)
- Potency (CP260): 8.91 µM (active)
- Potency (GB4): 6.75 µM (active)
- Potency (P93_24): 8.91 µM (active)
- Potency (TAB165): 11.2 µM (active)

SMILES: C=C1CCC(O)C/C1=C/C=C1\CCC[C@]2(C)[C@@H]([C@H](C)/C=C/[C@H](C)C(C)C)CC[C@@H]12 (stereo partly specified)
- Potency [2]: inactive
- Potency (CP260): inactive
